Bioassay records from PubChem BioAssay.
3CLpro inhibitor = SARS-CoV 3CLpro protease inhibition | recombinant SARS-CoV 3CLpro, quenched FRET peptide cleavage | inhibition, % at 6 µM | AID 1706 | 290,000 tested, 0.14% active | P0C6X7; in the data active means inhibition above about 12%
Bead autofluor = compound fluorescence in toxin protease inhibitor counterscreen; 360,000 tested, 3.1% active; compound autofluorescence counterscreen, microsphere flow cytometry; stronger effect = higher value; fluorescence intensity (test concentration not listed); AID 624483; in the data active means fluorescence intensity above about 16000; inconclusive means no clear call, values can overlap the other calls
BoNT A protease = BoNT A light chain protease inhibition. multiplex microsphere protease substrate cleavage, flow cytometry. AID 588499. 360,000 tested, 0.17% active. inhibition, % at 10 µM; further: plate controls were buffer without enzyme for full effect and enzyme alone for no effect
Anthrax LF inh2 = inhibitors of Bacillus anthracis lethal factor protease | P15917 | multiplex microsphere protease cleavage assay, LF | inhibition, % at 10 µM | 360,000 tested, 0.12% active; further: plate controls were buffer without enzyme for full effect and enzyme alone for no effect
Target sequence (P15917 whole entry, looked up): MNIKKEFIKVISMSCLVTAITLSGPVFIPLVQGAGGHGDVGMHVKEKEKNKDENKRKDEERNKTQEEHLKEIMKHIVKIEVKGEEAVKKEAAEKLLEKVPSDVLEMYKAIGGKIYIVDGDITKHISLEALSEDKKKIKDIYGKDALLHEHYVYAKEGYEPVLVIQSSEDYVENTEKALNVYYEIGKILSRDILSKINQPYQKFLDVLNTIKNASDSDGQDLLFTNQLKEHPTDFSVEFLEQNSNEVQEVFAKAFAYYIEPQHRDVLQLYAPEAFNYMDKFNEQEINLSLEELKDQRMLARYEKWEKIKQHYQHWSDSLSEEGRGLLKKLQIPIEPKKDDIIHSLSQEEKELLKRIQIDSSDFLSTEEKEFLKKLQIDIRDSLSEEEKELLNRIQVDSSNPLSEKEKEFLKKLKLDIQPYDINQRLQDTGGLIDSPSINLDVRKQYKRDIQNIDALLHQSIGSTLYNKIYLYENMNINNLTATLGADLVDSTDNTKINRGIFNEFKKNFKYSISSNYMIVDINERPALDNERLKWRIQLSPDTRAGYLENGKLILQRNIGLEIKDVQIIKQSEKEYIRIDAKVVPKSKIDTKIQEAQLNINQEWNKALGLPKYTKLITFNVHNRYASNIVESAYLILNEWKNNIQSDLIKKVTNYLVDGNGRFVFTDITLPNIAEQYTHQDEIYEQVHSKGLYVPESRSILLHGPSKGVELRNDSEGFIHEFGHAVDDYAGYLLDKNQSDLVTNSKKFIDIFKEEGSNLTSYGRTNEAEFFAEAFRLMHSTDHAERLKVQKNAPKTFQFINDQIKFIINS
BoNT F protease = BoNT F light chain protease inhibition; inhibition, % at 10 µM; AID 588497; 360,000 tested, 0.22% active; Multiplex microsphere protease cleavage assay, flow cytometry; in the data active means inhibition above about 35%, passing the limit was not always enough; inconclusive means no clear call, values can overlap the other calls; further: plate controls were buffer without enzyme for full effect and enzyme alone for no effect
Active calls of the source: *; u = inconclusive; x = not tested or not shown. Most compounds without a hit are left out; they make up all but 3.5% or so of the library. Unless noted, no stated cut-off is given here; in the data, active means inhibition above about 30%; inconclusive means no clear call, values can overlap the other calls; inactive means below that.

SMILES	3CLpro inhibitor	Bead autofluor	BoNT A protease	Anthrax LF inh2	BoNT F protease
Cc1ccc(S(=O)(=O)Nc2ccc3nc(N)sc3c2)cc1	6	19122*	u	-3	5
COc1cc(C)c(Cl)cc1S(=O)(=O)NCCN1CCOCC1	-1	23984*	-3	-3	-2
Cn1c(CSc2nc3ccccc3s2)nc2ccccc21	1	22150*	-3	-3	-5
CCCOc1ccccc1NC(=O)CC1Nc2ccccc2NC1=O (configuration not stated)	-2	21938*	-5	-2	-8
COC(=O)Nc1nnc(SCc2ccc(C)cc2)s1	0	2869	-1	0	-27
CCC(=O)Nc1nonc1-c1nc2ccccc2n1Cc1ccc(Cl)c(Cl)c1	x	5464	-1	-5	2
COc1ccc(C2=NOC(C(=O)NCc3ccc(F)cc3)C2)cc1 (configuration not stated)	2	10404	0	-4	2
CCSc1nnc(Nc2ccc(C)cc2)s1	4	7769	0	-2	-4
O=C(O)CC1=C(Nc2ccccc2)C(=O)N(c2ccccc2)C1c1ccc(Br)cc1 (configuration not stated)	4	4412	0	0	2
Clc1ccccc1-c1nc(-c2ccccc2)n[nH]1	3	24108*	-1	-1	-1
O=C(c1cccc(S(=O)(=O)NCc2ccccc2)c1)N1CCCCC1	x	u	-35	-7	-64
c1ccc2c(c1)CCN(c1nc3ccccc3n3cnnc13)C2	-2	4292	0	-6	5
COc1ccc(CNC(=O)C2CCCN2C(=O)NC2CCCCC2)cc1 (configuration not stated)	0	9737	-1	-6	-2
O=C1CC(SCc2nc3ccccc3[nH]2)C(=O)N1c1ccc(Cl)cc1 (configuration not stated)	-2	4982	-1	-2	-32
Cc1cc(C)c(NC(=O)Cn2nnc(C(=O)NCc3cccs3)c2N)c(C)c1	5	8070	-2	1	-17
CN(C(=S)Nc1ccc(F)cc1)C1(c2ccccc2Cl)CCCCC1=O (configuration not stated)	-2	24303*	-1	1	-3
OC(c1ccccc1)c1ccccc1CN1CCCNC1=S (configuration not stated)	x	3048	0	-4	-7
CC(/C=N/NC(=O)Cc1cccs1)=C\c1ccco1	0	21994*	u	0	1
CC(=NNC(=S)N1CCN(c2ccccn2)CC1)c1nccs1	x	3551	16	31*	30
CN(C)C(=O)Oc1ccc2ccccc2c1Cl	-2	23669*	-1	-3	-3
CCOC(=O)N1CCN(C(=O)COc2ccc(S(=O)(=O)NCc3ccccc3)cc2)CC1	-5	17159*	-1	-2	-1
O=C(NN1C(=O)/C(=C\c2cccnc2)SC1=S)C(c1ccccc1)c1ccccc1	3	2033	1	2	3
CCC(=O)Nc1ccc(S(=O)(=O)Nc2cc(C)on2)cc1	3	10473	0	-4	-1
Nc1cc(=O)[nH]c(=S)n1-c1cccc(C(F)(F)F)c1	4	16135*	0	-5	-2
CC1(C)C(=O)OC(C(=O)c2ccccc2)C(C)(C)C1=O (configuration not stated)	-2	21463*	3	0	3
SMILES	3CLpro inhibitor	Bead autofluor	BoNT A protease	Anthrax LF inh2	BoNT F protease
COc1ccc(COc2ccsc2C(=O)Nc2ccc(Cl)cc2)cc1	-2	19044*	1	1	2
O=CNc1cc(-c2cccc(O)c2)cn2c(-c3ccc(F)cc3)cnc12	x	3406	0	-1	-3
O=C(CSC1=Nc2ccccc2C2CC=NN12)Nc1ccc(F)c(F)c1F (configuration not stated)	x	2787	0	-7	4
CCCC1CCC(C2=N/C(=C\c3ccc(OC)c(OC)c3)C(=O)O2)CC1 (configuration not stated)	-3	22779*	0	-1	-2
Cc1cc(Br)cn2ccnc12	6	22557*	-4	0	-4
O=C1CC(c2cccc(Cl)c2)C(n2cncn2)C(=O)C1C1NCCc2ccccc21 (configuration not stated)	2	4641	0	1	5
COn1c(SCc2cccc(Cl)c2)nc2ccccc2c1=O	4	17254*	-2	-2	-10
CCn1c(SCC#N)nc2c(c1=O)C1(CCCC1)Cc1ccccc1-2	-1	24128*	-2	0	-7
CCCCNC(=O)c1c(N)n(CCCOC)c2nc3ccccc3nc12	-4	21009*	3	6	-4
Cc1cc(N2CCN(c3ccccc3)CC2)nc(-c2ccccc2)n1	2	3486	-1	-8	-9
CCOC(=O)c1cc2c(=O)n3ccccc3nc2n(C(C)C)c1=NC(=O)c1ccncc1	2	4250	1	-1	13
COc1ccc(S(=O)(=O)NCc2ccco2)cc1-c1nnc2c3ccccc3c(C)nn12	-2	20211*	7	-5	6
CN(c1ccc(OCC(=O)N2CCOCC2)cc1)S(=O)(=O)c1ccc(F)cc1	3	u	-1	-9	1
CCOc1ccc(S(=O)(=O)N2CN3CCN(C3)C2)cc1	-3	3743	-2	8	-14
Cc1ccc2c(c1)CCCN2C(=O)c1ccoc1C	-6	21940*	1	-2	1
COc1ccc(C(=O)C2CCCN(C(=O)CCNC(C)=O)C2)cc1OC (configuration not stated)	4	2968	-3	0	-28
CCOC(=O)N1CCC(NC(=O)c2cc(S(=O)(=O)N3CCC4(CC3)OCCO4)ccc2F)CC1	-5	11134	0	-1	-3
Cc1ccc(-n2c(C)cc(C(=O)COC(=O)c3ccc[nH]c3=O)c2C)cc1	-3	2509	1	2	3
Cc1ccc(O)c(C(=O)c2coc(=N)c(C(=O)NC(C)C)c2)c1	-2	20781*	u	-4	0
CCOC(=O)c1ccc(S(=O)(=O)NC2CC2)cc1	-2	5706	2	1	14
CC(=O)c1ccc(NC(=O)CSC(C)C)cc1	6	22011*	0	0	2
CCCCCCC(=O)N1C/C=C\C(c2ccc(OC)cc2)N(Cc2ccc(F)cc2)C(=O)C1 (configuration not stated)	x	3517	0	-4	7
CC(C)CN(C(=O)COC(=O)c1cc2ccccc2oc1=O)C1CCS(=O)(=O)C1 (configuration not stated)	1	x	x	x	x
COc1ccc(-c2cc(C(=O)NC3CCCC3)no2)cc1OC	-9	22323*	0	2	-1
Cc1cccc(C(=O)NC2CCN(CC(=O)Nc3ccc4c(c3)OCO4)CC2)c1	5	4360	0	-4	-3
SMILES	3CLpro inhibitor	Bead autofluor	BoNT A protease	Anthrax LF inh2	BoNT F protease
O=C(COC(=O)c1ccccc1F)Nc1ccc2c(c1)OCCO2	x	u	1	-1	-2
CCc1ccc(-c2nc(NC(=S)NC(=O)c3cccs3)sc2C)cc1	-2	23514*	-1	0	-1
CC(=O)c1nnn(-c2nc(N)nc(N(c3ccccc3)c3ccccc3)n2)c1C	-1	22006*	u	-2	-1
CCOc1cc(CN2CCN(c3cccc(C(F)(F)F)c3)CC2)ccc1O	-8	20233*	1	-3	-1
COc1ccc(N2CCN(C(=O)CSc3nnc(C4CC4)n3C3CC3)CC2)cc1	x	2867	0	-6	0
O=C(c1ccc(CNS(=O)(=O)c2cccc(C(F)(F)F)c2)cc1)N1CCOCC1	-5	22700*	u	-2	1
Cc1cc(C(=O)NCCCN2CCCC2=O)no1	-3	26454*	u	-4	-12
O=c1ccccn1Cc1c(Cl)cccc1Cl	-1	23028*	u	-1	4
c1ccc(CN2CCN(c3nc(-c4ccccn4)nc4ccccc34)CC2)cc1	-8	3316	-1	3	0
